Experimental data reported in PubChem BioAssay (EPA / NIEHS).
“And” between values parts separate entries of the source, which are not always exact repeats. Equal entries are not always repeated. Results filed as inconclusive are left out. The source made the active and inactive calls. How the source made its calls, unless noted: active means hit-call score of the fitted dose curve at least 0.9, where 1 is the maximum; inactive means score below 0.9.

Key:
[1] = biological target: Myc proto-oncogene protein (Homo sapiens) (UniProt P01106); experiment: ATG_Myc_CIS: Attagene CIS-FACTORIAL HepG2 Assay for human Myelocytomatosis (Myc) Proto-Oncogene Transcription Factor (AID 2282990); details: HepG2, Attagene cis-reporter transcription factor activity; actives raise or lower the signal
Chain of Myc proto-oncogene protein (Homo sapiens) (P01106 whole entry, looked up, the tested form may be a part): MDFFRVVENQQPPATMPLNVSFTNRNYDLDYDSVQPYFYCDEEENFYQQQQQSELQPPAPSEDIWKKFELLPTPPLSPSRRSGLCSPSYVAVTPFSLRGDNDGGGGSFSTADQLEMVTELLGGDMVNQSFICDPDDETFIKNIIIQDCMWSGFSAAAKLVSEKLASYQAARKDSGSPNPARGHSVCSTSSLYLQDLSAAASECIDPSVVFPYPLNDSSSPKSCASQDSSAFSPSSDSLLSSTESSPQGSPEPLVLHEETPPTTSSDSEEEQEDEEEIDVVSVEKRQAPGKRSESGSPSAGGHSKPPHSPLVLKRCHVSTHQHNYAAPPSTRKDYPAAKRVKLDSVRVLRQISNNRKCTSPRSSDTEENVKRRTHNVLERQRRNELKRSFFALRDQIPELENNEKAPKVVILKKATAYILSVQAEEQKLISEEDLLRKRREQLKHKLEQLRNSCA
Method in brief: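 After 24 h chemical treatment of HepG2 cells carrying multiplexed cis-regulated reporter constructs, reporter transcripts quantified by RT-PCR and capillary electrophoresis of fluorescent fragments. Gain or loss fitted against DMSO baseline.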

[2] = ATG_NF_kB_CIS: Attagene CIS-FACTORIAL HepG2 Assay for human Nuclear Factor Kappa B (NF-kB) (AID 2282991); details: HepG2 Attagene cis-factorial NF-kB reporter mRNA; actives raise or lower the signal
Method in brief: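 HepG2 cells transfected with cis-promoter-driven reporter units, so endogenous transcription factor activity is measured. Reporter mRNA quantified 24 h after dosing by RT-PCR and capillary electrophoresis, with bidirectional fitting against DMSO.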

[3] = ATG_NRF2_ARE_CIS: Attagene CIS-FACTORIAL HepG2 Assay for human Nuclear Factor Erythroid 2 Related Factor 2 (NFR2) response to Antioxidant Response Elements (ARE) (AID 2282992); details: HepG2 Attagene ARE/NRF2 reporter, transcription factor activity; actives raise or lower the signal;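 on AC50: reporter mRNA level measured by RT-PCR and capillary electrophoresis fluorescence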
Method in brief: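 HepG2 cells transiently transfected with multiplexed cis-regulated reporter transcription units measure endogenous transcription factor activity. Reporter mRNA at 24 h is quantified by RT-PCR, fluorescent labelling and capillary electrophoresis, with bidirectional fitting relative to DMSO.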

[4] = ATG_Oct_MLP_CIS: Attagene CIS-FACTORIAL HepG2 Assay for human Octamer-Binding Transcription Factor (Oct) (AID 2282993); details: HepG2 Attagene cis-factorial Oct reporter, mRNA; actives raise or lower the signal
Method in brief: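 HepG2 cells transiently transfected with cis-element-driven reporter transcription units (endogenous TF activity); 24 h compound exposure. Reporter mRNA quantified by RT-PCR, 6-FAM labelling, HpaI digestion and capillary electrophoresis; bidirectional fit versus DMSO baseline.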

[5] = BSK_3C_TissueFactor: BioMAP Diversity Plus: 3C Assay for Tissue Factor Biomarker Activity (AID 2282997); details: BioMAP 3C HUVEC, tissue factor biomarker readout; actives raise or lower the signal
Method in brief: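 Values derive from bidirectional curve fitting against DMSO of Tissue Factor ELISA signals, taken 24 h after dosing primary human umbilical vein endothelial cells.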

[6] = BSK_3C_uPAR: BioMAP Diversity Plus: 3C Assay for Urokinase-type plasminogen activator receptor (uPAR) Biomarker Activity (AID 2282998); details: BioMAP 3C HUVEC, uPAR biomarker ELISA; actives raise or lower the signal
Method in brief: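 Primary human umbilical vein endothelial cells, 3C system; surface uPAR measured by ELISA 24 h after dosing. Cytotoxicity via SRB total protein in parallel cultures; bidirectional fit against DMSO.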

[7] = BSK_3C_VCAM1: BioMAP Diversity Plus: 3C Assay for Vascular cell adhesion molecule 1 (VCAM1) Biomarker Activity (AID 2282999); details: BioMAP 3C HUVEC, VCAM1 ELISA, cytokine-stimulated; actives raise or lower the signal
Method in brief: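 Endothelial cells from human umbilical vein are treated with test chemical. At 24 h, VCAM-1 is measured by ELISA, and responses in either direction are fitted relative to DMSO.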

[8] = BSK_4H_Eotaxin3: BioMAP Diversity Plus: 4H Assay for Eotaxin 3 Biomarker Activity (AID 2283000); details: primary human endothelial cells (HUVEC); actives raise or lower the signal
Method in brief: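 Endothelial primary cells (human umbilical vein) exposed to compound for 24 h. ELISA detection of Eotaxin-3.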

[9] = biological target: human Peroxisome Proliferator-activated Receptor delta (PPARd), PPARD (gene 5467) (UniProt Q03181); experiment: ATG_PPARd_TRANS: Attagene TRANS-FACTORIAL HepG2 Assay for human Peroxisome Proliferator-activated Receptor delta (PPARd) (AID 2283002; active means hit-call score of the fitted dose curve at least 0.9, where 1 is the maximum)
Chain of human Peroxisome Proliferator-activated Receptor delta (PPARd), PPARD (gene 5467) (Q03181 whole entry, looked up, the tested form may be a part): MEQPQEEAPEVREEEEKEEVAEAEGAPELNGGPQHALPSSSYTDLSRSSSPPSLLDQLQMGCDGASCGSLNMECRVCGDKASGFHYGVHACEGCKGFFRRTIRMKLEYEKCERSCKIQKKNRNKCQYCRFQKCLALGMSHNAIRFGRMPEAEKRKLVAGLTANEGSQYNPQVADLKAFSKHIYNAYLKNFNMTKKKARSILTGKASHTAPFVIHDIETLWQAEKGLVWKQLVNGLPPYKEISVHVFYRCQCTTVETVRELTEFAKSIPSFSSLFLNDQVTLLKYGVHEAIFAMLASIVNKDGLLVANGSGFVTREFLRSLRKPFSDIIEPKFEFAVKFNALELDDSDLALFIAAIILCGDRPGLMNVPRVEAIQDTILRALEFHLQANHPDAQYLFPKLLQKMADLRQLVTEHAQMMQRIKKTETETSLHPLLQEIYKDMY
Method in brief: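 Read-out is induced reporter mRNA, quantified by RT-PCR with fluorescent labelling and capillary electrophoresis after 24 h dosing. Cells are HepG2 transiently carrying multiple GAL4-UAS reporter units driven by exogenous NR-GAL4 chimeras; DMSO serves as baseline.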

[10] = read-out: Intercellular Adhesion Molecule 1 (ICAM1), ICAM1 (gene 3383); experiment: BSK_3C_ICAM1: BioMAP Diversity Plus: 3C Assay for Intercellular Adhesion Molecule 1 (ICAM1) Biomarker Activity (AID 2283003); details: primary human endothelial cells (HUVEC); actives raise or lower the signal
Method in brief: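 HUVEC primary cells stimulated under 3C conditions; ICAM1 measured by ELISA 24 h after compound dosing. Curves fitted bidirectionally against the DMSO baseline. Overt cytotoxicity checked by SRB staining of parallel cultures.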

[11] = BSK_3C_Proliferation: Cell Proliferation Assessment in the BioMAP Diversity Plus: 3C Assay (AID 2283006); details: primary human endothelial cells (HUVEC);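 on AC50: potency may reflect either rise or fall in cell number versus DMSO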
Method in brief: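 Subconfluent HUVEC (3C system) cultured with chemical; relative cell number read at 48 h by sulforhodamine B total-protein staining (0.1% SRB after 10% TCA fixation, 560 nm). Bidirectional fit relative to DMSO.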

[12] = biological target: human RAR-related Orphan Receptor gamma (RORg), RORC (gene 6097) (UniProt P51449); experiment: ATG_RORg_TRANS: Attagene TRANS-FACTORIAL HepG2 Assay for human RAR-related Orphan Receptor gamma (RORg) (AID 2283011; active means hit-call score of the fitted dose curve at least 0.9, where 1 is the maximum)
Chain of human RAR-related Orphan Receptor gamma (RORg), RORC (gene 6097) (P51449 whole entry, looked up, the tested form may be a part): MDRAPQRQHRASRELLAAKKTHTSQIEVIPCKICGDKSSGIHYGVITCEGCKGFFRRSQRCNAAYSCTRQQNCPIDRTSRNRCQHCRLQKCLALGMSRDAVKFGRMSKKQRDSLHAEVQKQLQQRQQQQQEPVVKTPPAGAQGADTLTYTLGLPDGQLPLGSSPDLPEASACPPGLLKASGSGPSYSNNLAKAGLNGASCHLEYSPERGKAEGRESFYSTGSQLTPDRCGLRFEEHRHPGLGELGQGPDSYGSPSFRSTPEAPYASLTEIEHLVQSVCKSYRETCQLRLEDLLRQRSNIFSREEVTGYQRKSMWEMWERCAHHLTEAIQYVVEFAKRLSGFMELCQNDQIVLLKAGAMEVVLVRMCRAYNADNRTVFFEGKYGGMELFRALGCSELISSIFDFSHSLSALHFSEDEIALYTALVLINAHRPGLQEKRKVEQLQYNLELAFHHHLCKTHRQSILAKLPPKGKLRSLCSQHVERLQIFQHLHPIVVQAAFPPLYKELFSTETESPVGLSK
Method in brief: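 Activity is scored as increase in GAL4-UAS reporter mRNA over DMSO, detected by fluorescent RT-PCR and capillary electrophoresis in HepG2 cells transiently expressing a RORg-Gal4 chimera, 24 h after dosing.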

[13] = biological target: Cellular tumor antigen p53 (Homo sapiens) (UniProt P04637); experiment: ATG_p53_CIS: Attagene CIS-FACTORIAL HepG2 Assay for human p53 Transcription Factor (AID 2282994); details: HepG2 p53 cis-element reporter, Attagene mRNA; actives raise or lower the signal
Chain of Cellular tumor antigen p53 (Homo sapiens) (P04637 whole entry, looked up): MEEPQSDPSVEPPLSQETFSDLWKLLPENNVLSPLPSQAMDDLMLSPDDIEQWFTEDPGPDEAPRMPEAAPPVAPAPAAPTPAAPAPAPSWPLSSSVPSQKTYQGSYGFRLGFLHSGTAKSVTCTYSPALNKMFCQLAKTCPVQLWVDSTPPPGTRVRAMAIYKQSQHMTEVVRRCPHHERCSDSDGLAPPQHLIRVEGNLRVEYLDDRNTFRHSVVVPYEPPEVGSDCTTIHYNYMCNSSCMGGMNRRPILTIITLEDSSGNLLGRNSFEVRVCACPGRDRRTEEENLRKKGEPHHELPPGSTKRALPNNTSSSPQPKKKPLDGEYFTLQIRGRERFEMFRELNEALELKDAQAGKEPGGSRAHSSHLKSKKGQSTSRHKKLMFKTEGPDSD
Method in brief: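 HepG2 cells transiently transfected with multiplexed cis-regulated reporter transcription units read endogenous TF activity. After 24 h compound exposure, reporter mRNA was quantified by RT-PCR, fluorescent labelling, HpaI digestion and capillary electrophoresis; bidirectional fits versus DMSO baseline.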

[14] = biological target: human Peroxisome Proliferator-activated Receptor alpha (PPARa), PPARA (gene 5465) (UniProt Q07869); experiment: ATG_PPARa_TRANS: Attagene TRANS-FACTORIAL HepG2 Assay for human Peroxisome Proliferator-activated Receptor alpha (PPARa) (AID 2283001; active means hit-call score of the fitted dose curve at least 0.9, where 1 is the maximum;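 on AC50: potency for gain of reporter signal over DMSO so agonist or activator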)
Chain of human Peroxisome Proliferator-activated Receptor alpha (PPARa), PPARA (gene 5465) (Q07869 whole entry, looked up, the tested form may be a part): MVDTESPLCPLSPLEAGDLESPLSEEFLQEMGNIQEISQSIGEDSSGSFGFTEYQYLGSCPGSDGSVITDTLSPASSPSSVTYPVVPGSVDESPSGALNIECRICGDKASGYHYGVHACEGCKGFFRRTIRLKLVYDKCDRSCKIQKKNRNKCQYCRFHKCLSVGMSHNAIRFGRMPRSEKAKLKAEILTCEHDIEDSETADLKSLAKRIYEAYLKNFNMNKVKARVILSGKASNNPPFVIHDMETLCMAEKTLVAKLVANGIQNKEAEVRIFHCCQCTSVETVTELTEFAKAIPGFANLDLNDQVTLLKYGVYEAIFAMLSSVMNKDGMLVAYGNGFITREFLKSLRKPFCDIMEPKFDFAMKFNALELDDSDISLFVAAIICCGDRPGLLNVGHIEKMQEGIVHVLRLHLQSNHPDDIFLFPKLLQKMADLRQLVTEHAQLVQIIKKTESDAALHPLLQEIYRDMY
Method in brief: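 Read-out is fluorescence of reporter cDNA fragments resolved by capillary electrophoresis after RT-PCR. Human HepG2 liver cells carried transfected PPARa-Gal4 chimera and GAL4-UAS reporter units, treated 24 h; activity scored as increase over DMSO.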

[15] = biological target: human Retinoic Acid Receptor beta (RARb), RARB (gene 5915) (UniProt P10826); experiment: ATG_RARb_TRANS: Attagene TRANS-FACTORIAL HepG2 Assay for human Retinoic Acid Receptor beta (AID 2283004; active means hit-call score of the fitted dose curve at least 0.9, where 1 is the maximum)
Chain of human Retinoic Acid Receptor beta (RARb), RARB (gene 5915) (P10826 whole entry, looked up, the tested form may be a part): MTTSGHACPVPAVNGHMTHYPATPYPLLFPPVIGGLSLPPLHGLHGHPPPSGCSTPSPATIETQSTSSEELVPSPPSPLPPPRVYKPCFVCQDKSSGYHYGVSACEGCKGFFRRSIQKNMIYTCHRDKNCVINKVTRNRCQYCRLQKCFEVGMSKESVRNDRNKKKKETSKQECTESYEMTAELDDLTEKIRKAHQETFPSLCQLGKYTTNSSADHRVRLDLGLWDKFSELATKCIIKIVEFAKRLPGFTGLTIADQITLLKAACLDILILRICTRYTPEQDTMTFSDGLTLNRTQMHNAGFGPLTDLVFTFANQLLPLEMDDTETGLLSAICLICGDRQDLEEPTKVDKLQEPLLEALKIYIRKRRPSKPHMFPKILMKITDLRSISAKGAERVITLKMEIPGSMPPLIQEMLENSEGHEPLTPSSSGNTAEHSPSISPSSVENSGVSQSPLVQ
Method in brief: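 HepG2, transient MRTU transfection, NR–Gal4 chimera, 24 h treatment; RT-PCR plus CE fluorescence detection of reporter mRNA; gain of signal vs DMSO.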

[16] = biological target: Retinoic acid receptor alpha (Homo sapiens) (UniProt P10276); experiment: ATG_RARa_TRANS: Attagene TRANS-FACTORIAL HepG2 Assay for human Retinoic Acid Receptor alpha (RARa) (AID 2283005; active means hit-call score of the fitted dose curve at least 0.9, where 1 is the maximum)
Chain of Retinoic acid receptor alpha (Homo sapiens) (P10276 whole entry, looked up, the tested form may be a part): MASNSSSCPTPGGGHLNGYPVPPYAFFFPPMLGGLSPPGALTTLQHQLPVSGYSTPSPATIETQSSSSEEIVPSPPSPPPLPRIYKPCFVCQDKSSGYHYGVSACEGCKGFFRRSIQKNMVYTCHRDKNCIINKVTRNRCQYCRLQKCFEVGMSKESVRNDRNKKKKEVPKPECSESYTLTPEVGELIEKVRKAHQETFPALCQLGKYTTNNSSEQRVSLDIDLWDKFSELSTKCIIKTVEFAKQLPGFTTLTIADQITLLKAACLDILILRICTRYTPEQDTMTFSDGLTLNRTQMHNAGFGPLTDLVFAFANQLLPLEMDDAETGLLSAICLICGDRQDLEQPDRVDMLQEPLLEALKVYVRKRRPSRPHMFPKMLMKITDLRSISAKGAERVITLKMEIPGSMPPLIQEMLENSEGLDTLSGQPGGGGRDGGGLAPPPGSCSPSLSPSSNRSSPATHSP
Method in brief: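 Reporter transcripts, measured by RT-PCR with fluorescent labeling and capillary electrophoresis after 24 h dosing, reflect activity of an exogenous human RARa–GAL4 fusion in transiently transfected HepG2. Fitted for increase relative to DMSO.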

[17] = biological target: Peroxisome proliferator-activated receptor gamma (Homo sapiens) (UniProt P37231); experiment: ATG_PPARg_TRANS: Attagene TRANS-FACTORIAL HepG2 Assay for human Peroxisome Proliferator-activated Receptor-gamma (PPARg) (AID 2283007; active means hit-call score of the fitted dose curve at least 0.9, where 1 is the maximum)
Chain of Peroxisome proliferator-activated receptor gamma (Homo sapiens) (P37231 whole entry, looked up, the tested form may be a part): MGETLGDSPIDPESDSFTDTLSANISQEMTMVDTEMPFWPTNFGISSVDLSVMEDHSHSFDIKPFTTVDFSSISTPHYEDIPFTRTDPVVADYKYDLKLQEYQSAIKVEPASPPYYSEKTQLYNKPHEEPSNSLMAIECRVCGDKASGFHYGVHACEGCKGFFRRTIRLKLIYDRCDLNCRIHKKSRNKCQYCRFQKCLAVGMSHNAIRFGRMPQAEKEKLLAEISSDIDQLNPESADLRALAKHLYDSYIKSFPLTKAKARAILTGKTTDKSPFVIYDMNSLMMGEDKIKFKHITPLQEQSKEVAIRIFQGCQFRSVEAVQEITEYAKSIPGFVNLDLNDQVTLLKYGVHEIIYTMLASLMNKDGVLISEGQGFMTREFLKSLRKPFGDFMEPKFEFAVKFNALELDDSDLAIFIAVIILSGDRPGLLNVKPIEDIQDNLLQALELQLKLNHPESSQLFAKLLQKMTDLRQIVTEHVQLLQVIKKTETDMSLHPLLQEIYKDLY
Method in brief: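 HepG2 cells are transiently transfected with GAL4-UAS reporter units driven by chimeric NR-Gal4 fusions and dosed for 24 h. Reporter mRNA is quantified by RT-PCR, 6-FAM labelling, HpaI digestion and capillary electrophoresis. Induction is scored against DMSO.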

[18] = biological target: Nuclear receptor subfamily 1 group I member 2 (Homo sapiens) (UniProt O75469); experiment: ATG_PXR_TRANS: Attagene TRANS-FACTORIAL HepG2 Assay for human Pregnane X Receptor (PXR) (AID 2283008; active means hit-call score of the fitted dose curve at least 0.9, where 1 is the maximum)
Chain of Nuclear receptor subfamily 1 group I member 2 (Homo sapiens) (O75469 whole entry, looked up, the tested form may be a part): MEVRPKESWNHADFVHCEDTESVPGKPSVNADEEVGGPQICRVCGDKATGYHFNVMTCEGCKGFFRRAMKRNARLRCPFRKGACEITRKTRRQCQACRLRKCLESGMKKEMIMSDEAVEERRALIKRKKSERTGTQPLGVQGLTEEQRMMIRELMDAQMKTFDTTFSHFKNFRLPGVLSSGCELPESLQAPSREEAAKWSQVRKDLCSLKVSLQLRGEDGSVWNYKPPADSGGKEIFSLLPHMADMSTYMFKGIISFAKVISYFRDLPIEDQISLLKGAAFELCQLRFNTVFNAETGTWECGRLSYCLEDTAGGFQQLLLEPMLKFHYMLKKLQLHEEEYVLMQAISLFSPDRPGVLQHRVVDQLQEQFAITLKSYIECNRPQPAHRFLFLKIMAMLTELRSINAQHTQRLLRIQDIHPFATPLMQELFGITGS
Method in brief: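 HepG2 cells transiently transfected with multiple reporter units, here a PXR-GAL4 chimera driving a GAL4-UAS reporter; 24 h compound exposure. Reporter mRNA measured by RT-PCR, FAM labelling and capillary electrophoresis; gain of signal fitted against DMSO baseline.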

[19] = biological target: human Retinoic Acid Receptor gamma (RARg), RARG (gene 5916) (UniProt P13631); experiment: ATG_RARg_TRANS: Attagene TRANS-FACTORIAL HepG2 Assay for human Retinoic Acid Receptor gamma (RARg) (AID 2283009; active means hit-call score of the fitted dose curve at least 0.9, where 1 is the maximum)
Chain of human Retinoic Acid Receptor gamma (RARg), RARG (gene 5916) (P13631 whole entry, looked up, the tested form may be a part): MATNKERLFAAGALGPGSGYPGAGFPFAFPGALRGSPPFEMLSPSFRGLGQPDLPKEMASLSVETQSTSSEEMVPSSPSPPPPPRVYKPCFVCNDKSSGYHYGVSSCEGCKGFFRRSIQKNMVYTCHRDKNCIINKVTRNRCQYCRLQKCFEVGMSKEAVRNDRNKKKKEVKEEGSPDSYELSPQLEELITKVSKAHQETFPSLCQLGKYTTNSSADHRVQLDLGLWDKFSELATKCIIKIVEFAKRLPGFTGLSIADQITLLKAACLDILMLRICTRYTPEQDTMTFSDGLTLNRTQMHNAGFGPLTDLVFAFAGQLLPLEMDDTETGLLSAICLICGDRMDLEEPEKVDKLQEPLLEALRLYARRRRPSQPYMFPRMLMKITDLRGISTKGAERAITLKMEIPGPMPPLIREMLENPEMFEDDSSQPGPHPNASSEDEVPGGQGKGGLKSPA
Method in brief: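 HepG2 transiently transfected with GAL4-UAS reporter units and chimeric NR-Gal4 constructs; 24 h compound exposure. Reporter mRNA quantified by RT-PCR, FAM labeling, HpaI digestion and capillary electrophoresis; gain-of-signal versus DMSO.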

[20] = biological target: human RAR-related Orphan Receptor beta (RORb), RORB (gene 6096) (UniProt Q92753); experiment: ATG_RORb_TRANS: Attagene TRANS-FACTORIAL HepG2 Assay for human RAR-related Orphan Receptor beta (RORb) (AID 2283010; active means hit-call score of the fitted dose curve at least 0.9, where 1 is the maximum)
Method in brief: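 HepG2 cells transiently transfected with GAL4-UAS reporter units expressing chimeric NR-Gal4 protein; reporter mRNA measured 24 h after dosing by RT-PCR, 6-FAM labelling and capillary electrophoresis. Gain-of-signal fitted relative to DMSO baseline.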

Measured: AC50

Clc1cccc(Cl)c1
not listed: [13] | [14] | [15] | [16] | [17] | [18] | [19] | [20]
inactive: all other assays above

C#CCOC(=O)/C=C(C)/C=C/CC(C)CCCC(C)C (stereo unspecified)
active: [3] 57.3 µM | [6] 33.5 µM | [8] 20 µM | [14] 14.9 µM | [11] 23.6 µM | [17] 27.8 µM | [18] 27.4 µM
not listed: [4] | [12] | [20]
inactive: all other assays above

O=S(=O)(Oc1ccc(Cl)cc1)c1ccc(Cl)cc1
inactive: [1] | [2] | [4] | [9] | [20]
active: [3] 23.1 µM | [17] 27.5 µM

O=C=Nc1ccc(Cl)cc1
active: [1] 149 µM
inactive: [2] | [3] | [4] | [13] | [15] | [17] | [18] | [12]

CNC(=O)CSP(=O)(OC)OC
inactive: [1] | [2] | [3] | [4] | [14] | [9] | [17]

CC(C=O)Cc1ccc2c(c1)OCO2 (stereo unspecified)
active: [18] 21.5 µM
not listed: [4] | [7] | [12] | [15] | [20]
inactive: all other assays above

Nc1ccc(N)cc1
active: [3] 11.5 µM and 12.4 µM
not listed: [7] | [9] | [13] | [15] | [18] | [20]
inactive: all other assays above

O=C(O)C1(c2ccc3c(c2)OC[C@H](Cc2ccc(-c4ccccc4)cc2)[C@H]3O)CCCC1
inactive: [1] | [2] | [4] | [5] | [8] | [10] | [16] | [18] | [19]
active: [3] 8.26 µM | [6] 29.9 µM | [14] 11 µM | [11] 13.2 µM

O=S(=O)(C(Cl)(Cl)Cl)C(Cl)(Cl)Cl
inactive: [14] | [9] | [17]
active: [1] 11.1 µM | [2] 15.6 µM | [3] 2.87 µM | [13] 15.1 µM | [5] 1.11 µM | [6] 1.24 µM | [8] 1.47 µM | [10] 2.9 µM | [11] 0.2 µM
